TRb-SRC2 inh: inhibitors of human thyroid hormone receptor beta-SRC2 interaction. P10828. TRbeta-SRC2 peptide binding, fluorescence polarization; receptor liganded with 1 µM T3. Potency, µM (titrated, usually from 106 µM), without a hit: top-dose activity change, negative = inhibition, hits mostly inhibitors. hit rate 0.065% among 280,000. AID 1469;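 also: plate controls were bound peptide for no effect and peptide without receptor for full effect; nearly all actives have a fitted effect of over 50% in size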
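A fluorescence polarization screen tested compounds at multiple concentrations against complex formation between 0.6 uM TRb ligand-binding domain and 20 nM Texas Red SRC2 peptide, with 1 uM T3 present; readout after 5 hr.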
TexasRed fluor: alters Texas Red total fluorescence, flagging assay interference; TRb/SRC2 Texas Red total fluorescence interference; Potency, µM (series often up to 106 µM), inactives show top-dose fluorescence change, negative = quenching; hit rate 0.29% among 280,000; AID 1479; active = well fitted curve in either direction with a large enough effect; inconclusive = small, poorly fitted or top-dose-only effect
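Human TRβ ligand-binding domain (0.6 uM) and Texas Red SRC2 peptide (20 nM) in Tris buffer with 1 uM T3 and 5% DMSO were incubated with pinned compound for 5 hr at ambient temperature. Total fluorescence was computed as S + 2P (555/632 nm).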
RECQ1 inh-1: RECQ1 (human) helicase inhibition; P46063; RECQ1 DNA unwinding, red fluorescence kinetic read; Potency, µM (highest dose often 57.3 µM), for the others: at the highest dose activity, negative = inhibition, actives largely listed as inhibitors; hit rate 0.54% among 240,000;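 also: plate controls were vehicle for no effect and no enzyme for full effect; nearly all actives have a fitted effect of over 30% in size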
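RECQ1T1 50 nM; forked duplex (20 bp + 30-nt ss tails) 200 nM, ATP 2 mM final; pH 8.0, 2 mM MgCl2, 2.5 ug/ml poly(dI-dC); 15 min compound preincubation; discontinuous kinetic read over 2 h at RT.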
BLM helicase inh: inhibitors of human Bloom syndrome helicase BLM | hit rate 0.2% among 350,000 | recombinant BLM DNA unwinding, fluorescence dequenching | P54132 | Potency, µM (series often up to 56.1 µM), without a hit: top-dose activity change, negative = inhibition, usual class: inhibitors | AID 2528;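 also: plate controls were vehicle for no effect and no enzyme for full effect; nearly all actives have a fitted effect of over 35% in size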
Target sequence (P54132 whole entry, looked up): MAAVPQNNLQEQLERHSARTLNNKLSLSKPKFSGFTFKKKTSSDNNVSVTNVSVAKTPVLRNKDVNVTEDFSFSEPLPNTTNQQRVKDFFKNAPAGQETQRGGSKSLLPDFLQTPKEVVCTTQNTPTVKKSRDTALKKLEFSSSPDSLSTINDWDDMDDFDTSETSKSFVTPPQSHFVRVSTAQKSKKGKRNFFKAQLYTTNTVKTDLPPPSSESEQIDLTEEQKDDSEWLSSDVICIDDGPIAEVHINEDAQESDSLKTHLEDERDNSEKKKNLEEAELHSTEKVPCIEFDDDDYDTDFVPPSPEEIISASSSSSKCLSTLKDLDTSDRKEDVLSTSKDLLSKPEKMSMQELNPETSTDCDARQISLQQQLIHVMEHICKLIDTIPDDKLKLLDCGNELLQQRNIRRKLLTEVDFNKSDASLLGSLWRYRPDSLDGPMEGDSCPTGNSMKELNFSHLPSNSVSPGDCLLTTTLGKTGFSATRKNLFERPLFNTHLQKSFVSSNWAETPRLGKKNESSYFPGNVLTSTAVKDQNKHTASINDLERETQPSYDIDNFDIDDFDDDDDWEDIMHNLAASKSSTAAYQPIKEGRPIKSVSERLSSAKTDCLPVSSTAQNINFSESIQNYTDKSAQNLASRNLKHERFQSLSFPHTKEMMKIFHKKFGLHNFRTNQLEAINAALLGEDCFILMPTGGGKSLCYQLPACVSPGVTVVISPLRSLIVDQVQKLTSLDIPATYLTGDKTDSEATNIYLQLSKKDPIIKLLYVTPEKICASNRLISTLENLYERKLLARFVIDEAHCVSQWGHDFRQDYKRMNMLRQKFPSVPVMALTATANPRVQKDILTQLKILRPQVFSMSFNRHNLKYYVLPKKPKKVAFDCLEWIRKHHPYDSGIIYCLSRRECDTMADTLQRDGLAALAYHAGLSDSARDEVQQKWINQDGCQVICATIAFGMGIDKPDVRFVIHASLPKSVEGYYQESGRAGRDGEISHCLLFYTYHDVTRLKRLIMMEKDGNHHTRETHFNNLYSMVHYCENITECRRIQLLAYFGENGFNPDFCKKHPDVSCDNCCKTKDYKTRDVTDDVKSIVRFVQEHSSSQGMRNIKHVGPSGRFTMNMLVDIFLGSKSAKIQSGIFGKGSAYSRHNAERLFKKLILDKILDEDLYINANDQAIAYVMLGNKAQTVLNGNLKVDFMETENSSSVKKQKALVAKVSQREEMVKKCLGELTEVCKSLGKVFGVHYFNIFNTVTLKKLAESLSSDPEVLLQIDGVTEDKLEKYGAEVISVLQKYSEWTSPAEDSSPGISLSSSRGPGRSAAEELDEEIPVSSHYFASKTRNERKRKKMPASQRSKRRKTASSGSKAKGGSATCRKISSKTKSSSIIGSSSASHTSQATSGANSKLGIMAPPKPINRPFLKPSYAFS
APE1 inh: inhibitors of human APE1 endonuclease | P27695 | recombinant APE1, TAMRA/BHQ-2 abasic DNA cleavage fluorescence | Potency, µM (series often up to 65.8 µM), without a hit: at the highest dose activity change, negative = inhibition, most hits filed as inhibitors | hit rate 0.35% among 350,000 | AID 2517;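 also: plate controls were vehicle for no effect and reference inhibitor for full effect; nearly all actives have a fitted effect of over 55% in size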
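0.75 nM APE1 + cpd, 15 min RT; start w/ 50 nM TAMRA/BHQ-2 THF-abasic dsDNA; kinetic fluor 525/598 nm ×3 reads @60 s; Δ(read3−read1); normalized to DMSO and NSC13755 control wells.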
GoLoco inh red: RGS12 GoLoco-Gai1 interaction inhibition; Potency, µM (titrated, usually from 61.6 µM), inactives show top-dose activity, negative = inhibition, usual class: inhibitors; hit rate 0.44% among 230,000; Gai1:RGS12 GoLoco peptide FP, rhodamine, 10 min; AID 880; active = well fitted inhibition curve with a large enough effect, not every such curve was filed as active; inactive = no such curve, though single readings can be large or run the other way; also: nearly all actives have a fitted effect of over 30% in size
RECQ1 inh conf: confirmation of human RECQ1 helicase inhibitors; AID 2708; RECQ1 helicase DNA unwinding, fluorescence; hit rate 28% among 610; Potency, µM (top dose mostly 229 µM), for the others: at the highest dose activity change, negative = inhibition, usual class: inhibitors; shares compounds with RECQ1 inh-1; also: nearly all actives have a fitted effect of over 45% in size
ADP FP counter: counter-screen for RECQ1 inhibitors: ADP displacement; shares compounds with RECQ1 inh-1; ADP fluorescence polarization displacement counterscreen; Potency, µM (titrated, usually from 228 µM), for the others: at the highest dose activity change, negative = inhibition, usual class: inhibitors; hit rate 27% among 530; also: nearly all actives have a fitted effect of over 45% in size
RECQ1 inh-2: blocks human RECQ1 DNA unwinding. Potency, µM (series often up to 119 µM), for inactives: top-dose activity, negative = inhibition, most hits filed as inhibitors. shares compounds with RECQ1 inh-1. hit rate 15% among 1,100. recombinant RECQ1 DNA unwinding, red fluorescence; also: nearly all actives have a fitted effect of over 50% in size
Active calls of the source: *; i = inactive; ? = inconclusive; nt = no result shown; [ ] = remark or other dose. Rows were chosen to be rich in hits. Some 0.9% of all compounds tested hit in one or more screens of this group. Unless noted, calls follow the shape of the dose curve; as a rule, active = well fitted curve in the direction sought with a large enough effect; inconclusive = small, poorly fitted or top-dose-only effect, or another doubt; inactive = no such curve, though single readings can be large; an effect the other way counts as inactive or inconclusive. Unless noted, % is scaled to controls: 0 for no effect and ±100 for the full control effect; potency is read from the fitted curve at half-maximal effect.

SMILES	TRb-SRC2 inh	TexasRed fluor	RECQ1 inh-1	BLM helicase inh	APE1 inh	GoLoco inh red	RECQ1 inh-2	others
O=C1C=CC2=C3c4cc(O)c(O)cc4C[C@@]3(O)COC2=C1	-18%	14%	20µM*	-17%	13µM*	0.35µM*	25µM*
CCOC(=O)c1c(N2C(=O)Nc3cc(Cl)c(Cl)cc3N2O)sc2c1CCCCC2	-14%	-1%	?	-8%	-10%	1%	20µM*
CC[C@H](C)[C@@H](NC(=O)O[C@@H]1Cc2cc(OC)ccc2O[C@H]1c1cccc(OC)c1)C(=O)OC	1%	-1%	i	2%	6%	1%	nt
Cc1ccc(NC(=O)N/C=C/c2ccco2)cc1	11%	1%	?	0%	?	211%	?
O=C(Nc1cccc(S(=O)(=O)N2CCOCC2)c1)[C@@H]1CCCN1S(=O)(=O)c1ccc(Cl)cc1	2%	1%	-1%	-8%	-1%	26%	nt	RECQ1 inh conf=-9%;ADP FP counter=25%
CCOC(=O)Cc1cc(=O)c2c(=O)n(-c3ccccc3)[nH]c2[nH]1	-3%	-12%	?	-1%	-8%	3%	-1%
O=C(COc1ccccc1Cl)c1ccc[nH]1	-5%	-5%	?	-26%	?	23%	-11%
Cc1c(Br)c(=O)oc2c(Br)c(O)ccc12	7%	-2%	2%	9%	?	-1%	nt
Cc1cc(NC(=O)CSc2nnc(-c3ccc(S(=O)(=O)N4CCCC4)cc3)n2C)no1	0%	-2%	-7%	1%	2%	5%	nt	RECQ1 inh conf=-4%;ADP FP counter=3%
COc1ccc(-n2ncc(C(=O)N3CCc4ccccc4C3)c2C2CCN(C(=O)OC(C)(C)C)CC2)cc1	1%	-5%	nt	-2%	nt	nt	nt
O=C(O)CCCCn1c(SCc2ccccc2Cl)nc2ccsc2c1=O	2%	-3%	-9%	-1%	13%	9%	nt	RECQ1 inh conf=10%;ADP FP counter=3%
CCNc1ncc2nc(-c3cc(F)cc(F)c3)c(=O)n(CCc3ccccc3)c2n1	nt	nt	?	-9%	?	-98%	16µM*
CCn1c(O)c(/C=C/C=C/C=Nc2ccccc2)sc1=S	11%	3%	i	-11%	-7%	185%	nt
O=C1C(=O)C(c2ccc(O)cc2O)Oc2cc(O)cc(O)c21 (stereo unspecified)	nt	nt	nt	nt	nt	nt	nt	RECQ1 inh conf=?
Cc1ccc(CNC(=O)CCS(=O)(=O)c2ccc(Cl)cc2)cc1	-3%	-4%	3%	0%	2%	nt	nt
CC(=O)/C=C/C1C(C)=CCCC1(C)C (stereo unspecified)	-1%[201 µM]	0%[201 µM]	nt	nt	nt	nt	nt
Cc1nnc2ccc(-c3cccc(NC(=O)Cc4cccs4)c3)nn12	3%	-5%	?	-13%	3%	11%	-25%
CC1=CC(C)[C@@H]2COC(c3ccc(O)cc3)[C@H]1C2C (stereo partly specified)	nt	nt	nt	-10%	-16%	nt	nt
CCCCNC(=O)CSc1nc2cc3c(cc2c(=O)n1CCCC(=O)NCc1ccc2c(c1)OCO2)OCO3	2%	-4%	nt	0%	nt	nt	nt
O=c1c(-c2ccc(O)cc2)coc2cc(O)cc(O)c12	1%	-5%	-6%	2%	-1%	-4%	nt
CC1(C)C(=O)NC(=O)N1CO	13%[201 µM]	2%[201 µM]	nt	nt	nt	nt	nt
Cn1cnc2c(N3CCCCC3)nccc21	-1%	0%	3%	-2%	-2%	-5%	nt
O=c1c2c([N+](=O)[O-])cc([N+](=O)[O-])cc2sn1Cc1ccccc1	nt	nt	nt	-7%	-1%	nt	nt
Cc1cccc(N2CCN(C(=O)Cc3ccc(-n4c(=O)[nH]c5ccsc5c4=O)cc3)CC2C)c1 (stereo unspecified)	5%	-2%	-7%	2%	14%	7%	nt	RECQ1 inh conf=-4%;ADP FP counter=3%
COC(=O)c1cccnc1-n1c(=O)c2cccnc2n(CC(=O)Nc2ccccc2F)c1=O	0%	-2%	nt	-1%	nt	nt	nt
SMILES	TRb-SRC2 inh	TexasRed fluor	RECQ1 inh-1	BLM helicase inh	APE1 inh	GoLoco inh red	RECQ1 inh-2	others
COC(=O)c1sc2ccccc2c1NC(=O)c1ccc(S(=O)(=O)N2CCCCC2)cc1	-1%	1%	-7%	-6%	-2%	-1%	nt
COCOc1ccc(Br)cc1C(=O)[C@H]1O[C@H]1c1cccc(OC)c1	1%[11.2 µM]	-2%[11.2 µM]	i[11.5 µM]	-2%[12.4 µM]	25%[12.4 µM]	nt	nt
c1coc(-c2nnc3sc(Cc4cccs4)nn23)c1	-5%	-18%	?	-27%	25µM*	58%	?
CS(=O)(=O)N(CC(=O)Nc1ccc(CC#N)cc1)c1ccc(C23CC4CC(CC(C4)C2)C3)cc1	3%	-4%	7.9µM*	-13%	5%	5%	?
Nc1c(S(=O)(=O)O)cc(Nc2ccc(Cl)cc2)c2c1C(=O)c1ccccc1C2=O	-12%	?	32µM*	?	?	nt	50µM*
CN(C)c1ccc(/C=C2\SC(=O)N(CCc3nnc(N)s3)C2=O)cc1	7%	8%	?	-8%	-3%	144%	?
O=C(O[C@@H]1Cc2c(O)cc(O)cc2OC1c1ccc(O)c(O)c1)c1cc(O)c(O)c(O)c1 (stereo partly specified)	5%	-8%	0.71µM*	-26%	0.32µM*	2%	nt	RECQ1 inh conf=2.8µM*;ADP FP counter=?
COc1cc(C2NCC(c3ccc(Cl)cc3Cl)c3c2[nH]c2ccccc32)cc(OC)c1OC (stereo unspecified)	-2%	0%	?	-14%	-5%	-3%	-23%
COCCN1C(=O)C(=O)/C(=C(/O)c2ccc(S(=O)(=O)N3CCOCC3)cc2)C1c1cccc(O)c1 (stereo unspecified)	-1%	2%	-3%	8%	-8%	-6%	nt	RECQ1 inh conf=0%;ADP FP counter=4%
Cc1c(Cl)cccc1NS(=O)(=O)c1ccc2c(c1)C1C=CCC1C(c1ccc(C(=O)O)cc1)N2 (stereo unspecified)	10%	-12%	28µM*	?	-10%	68%	?
O=C(NCCc1ccccc1)c1nc(-c2ccc(Cl)cc2)n2c1CCCCC2	0%	?	nt	-9%	nt	nt	nt
CCn1c(C)[n+](Cc2ccccc2)c2ccc(Cl)cc21	-4%	0%	-10%	0%	13%	-33%	nt
O=C(O)CCC(=O)N1N=C(c2ccco2)CC1c1cccs1 (stereo unspecified)	12%	-1%	-4%	-2%	5%	-2%	nt	RECQ1 inh conf=-4%;ADP FP counter=5%
CC(C)c1ccc(CNc2n[nH]c(-c3ccco3)n2)cc1	1%	-13%	nt	-7%	nt	nt	nt
